According to PubChem BioAssay (NCATS):
Inconclusive results are not listed. Calls of active or inactive are those of the source. Calls come from the whole dose curve; as a rule, active = well fitted curve in the direction sought with a large enough effect; inconclusive = small, poorly fitted or top-dose-only effect, or another doubt; inactive = no such curve, though single readings can be large; an effect the other way counts as inactive or inconclusive.

Assays:
HEK293T [1] = assay: qHTS assay to identify novel small-molecules to repurpose for Merkel cell carcinoma treatment (AID 1296009); details: MCC and control cell lines, CellTiter-Glo viability, 72 h; at 44.8 µM (top of the series) unless noted; note: nearly all actives have a fitted effect of over 60% in size
Outline: (§1)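 qHTS format: cells treated with library compounds in DMSO across 8 (NPC) or 11 (MIPE) concentrations. Readout after 72 hr at 37 degree celsius was CellTiter-Glo luminescence.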

MCC-13 = assay: as above; details: MCC and control cell lines, CellTiter-Glo viability, 72 h; series mostly up to 46 µM
Outline: as §1

MCC-26 = assay: as above; details: MCC and control cell lines, CellTiter-Glo viability, 72 h; series mostly up to 46 µM
Outline: as §1

MKL-1 = assay: as above; details: MCC and control cell lines, CellTiter-Glo viability, 72 h; series mostly up to 46 µM
Outline: as §1

MKL-2 = assay: as above; details: MCC and control cell lines, CellTiter-Glo viability, 72 h; series mostly up to 46 µM
Outline: as §1

UISO = assay: as above; details: MCC and control cell lines, CellTiter-Glo viability, 72 h; series mostly up to 46 µM
Outline: as §1

WaGa = assay: as above; details: MCC and control cell lines, CellTiter-Glo viability, 72 h; series mostly up to 46 µM
Outline: as §1

C33A = assay: Primary qHTS to identify gynecologic anti-cancer compounds using libraries of approved drugs and bioactive compounds (AID 1345084); details: Gynecologic cancer cell panel viability, ATPlite luminescence, 48 h; series mostly up to 57.5 µM; note: nearly all actives have a fitted effect of over 55% in size
Outline: (§2)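 Cells, 1,000 per well, were allowed to settle for 16 h at 37 C before compound addition. Five concentrations were tested for 48 h, and viability was read by ATPlite luminescence after 15 min at room temperature.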

CASKI = assay: as above; details: Gynecologic cancer cell panel viability, ATPlite luminescence, 48 h; series mostly up to 57.5 µM
Outline: as §2

Es-2 = assay: as above; details: Gynecologic cancer cell panel viability, ATPlite luminescence, 48 h; series mostly up to 57.5 µM
Outline: as §2

HeLa = assay: as above; details: Gynecologic cancer cell panel viability, ATPlite luminescence, 48 h; series mostly up to 57.5 µM
Outline: as §2

Hek293T [2] = assay: as above; details: Gynecologic cancer cell panel viability, ATPlite luminescence, 48 h, control line for the selectivity index; series mostly up to 57.5 µM
Outline: as §2

JEG-3 = assay: as above; details: Gynecologic cancer cell panel viability, ATPlite luminescence, 48 h; series mostly up to 57.5 µM
Outline: as §2

OV90 = assay: as above; details: Gynecologic cancer cell panel viability, ATPlite luminescence, 48 h; series mostly up to 57.5 µM
Outline: as §2

PA-1 = assay: as above; details: Gynecologic cancer cell panel viability, ATPlite luminescence, 48 h; series mostly up to 57.5 µM
Outline: as §2

SKOV3 = assay: as above; details: Gynecologic cancer cell panel viability, ATPlite luminescence, 48 h; series mostly up to 57.5 µM
Outline: as §2

Tov-21-G = assay: as above; details: Gynecologic cancer cell panel viability, ATPlite luminescence, 48 h; series mostly up to 57.5 µM
Outline: as §2

Tov112D = assay: as above; details: Gynecologic cancer cell panel viability, ATPlite luminescence, 48 h; series mostly up to 57.5 µM
Outline: as §2

NIH3T3 = assay: qHTS assay to identify novel small-molecules to repurpose for Merkel cell carcinoma treatment (AID 1296009); details: MCC and control cell lines, CellTiter-Glo viability, 72 h; at 44.8 µM (top of the series) unless noted; note: nearly all actives have a fitted effect of over 60% in size
Outline: as §1

CAOV3 = assay: Primary qHTS to identify gynecologic anti-cancer compounds using libraries of approved drugs and bioactive compounds (AID 1345084); details: Gynecologic cancer cell panel viability, ATPlite luminescence, 48 h; series mostly up to 57.5 µM; note: nearly all actives have a fitted effect of over 55% in size
Outline: as §2
% is set by controls: 0 for no effect and ±100 for the full control effect.

O=C(O)c1ccccc1-c1ccc(C(F)(F)F)cc1
inactive: outcome (HEK293T [1]) | Potency (MCC-13) | Potency (MCC-26) | Potency (MKL-1) | Potency (MKL-2) | Potency (UISO) | Potency (WaGa) | Potency (C33A) | Potency (CASKI) | Potency (Es-2) | Potency (HeLa) | Potency (Hek293T [2]) | Potency (JEG-3) | Potency (OV90) | Potency (PA-1) | Potency (SKOV3) | Potency (Tov-21-G) | Potency (Tov112D)

C/C(=C(\CCOP(=O)(O)O)SC(=O)c1ccccc1)N(C=O)Cc1cnc(C)nc1N
inactive: outcome (HEK293T [1]) inactive [at 4.96 µM] | activity change, negative = cytotoxicity (MCC-13) -6.17% [at 4.84 µM] | activity change, negative = cytotoxicity (MKL-1) 2.11% [at 4.84 µM] | activity change, negative = cytotoxicity (MKL-2) 12.5% [at 4.84 µM] | outcome (NIH3T3) inactive [at 4.96 µM] | activity change, negative = cytotoxicity (UISO) 22.4% [at 4.84 µM] | activity change, negative = cytotoxicity (WaGa) 24.3% [at 4.84 µM] | activity change, negative = cytotoxicity (C33A) 4.02% [at 6.55 µM] | activity change, negative = cytotoxicity (CAOV3) -0.0932% [at 6.55 µM] | activity change, negative = cytotoxicity (CASKI) 2.61% [at 6.55 µM] | activity change, negative = cytotoxicity (Es-2) -4.63% [at 6.55 µM] | activity change, negative = cytotoxicity (HeLa) 3.42% [at 6.55 µM] | activity change, negative = cytotoxicity (Hek293T [2]) -6.19% [at 6.55 µM] | activity change, negative = cytotoxicity (JEG-3) -14.5% [at 6.55 µM] | activity change, negative = cytotoxicity (PA-1) 12.8% [at 6.55 µM] | activity change, negative = cytotoxicity (SKOV3) 16.3% [at 6.55 µM] | activity change, negative = cytotoxicity (Tov-21-G) 4.62% [at 6.55 µM] | activity change, negative = cytotoxicity (Tov112D) 5.69% [at 6.55 µM]

CCCCCCCCCCCCCCCCCCOCC(O)CO (stereo unspecified)
inactive: outcome (HEK293T [1]) | Potency (MCC-13) | Potency (MCC-26) | Potency (MKL-1) | Potency (MKL-2) | Potency (UISO) | Potency (WaGa) | Potency (C33A) | Potency (CASKI) | Potency (Es-2) | Potency (HeLa) | Potency (Hek293T [2]) | Potency (JEG-3) | Potency (OV90) | Potency (PA-1) | Potency (SKOV3) | Potency (Tov-21-G) | Potency (Tov112D)

O=c1[nH]c(=O)c2[nH]c(=O)[nH]c2[nH]1
inactive: activity change, negative = cytotoxicity (MCC-13) -1.19% [at 9.22 µM] | activity change, negative = cytotoxicity (MCC-26) -17% [at 9.22 µM] | activity change, negative = cytotoxicity (MKL-1) -12.1% [at 9.22 µM] | activity change, negative = cytotoxicity (MKL-2) 7.3% [at 9.22 µM] | outcome (NIH3T3) inactive [at 9.27 µM] | activity change, negative = cytotoxicity (UISO) -5.4% [at 9.22 µM] | activity change, negative = cytotoxicity (WaGa) -8.78% [at 9.22 µM] | activity change, negative = cytotoxicity (C33A) -3.59% [at 11.6 µM] | activity change, negative = cytotoxicity (CAOV3) 6.78% [at 11.6 µM] | activity change, negative = cytotoxicity (CASKI) -0.141% [at 11.6 µM] | activity change, negative = cytotoxicity (Es-2) -0.66% [at 11.6 µM] | activity change, negative = cytotoxicity (HeLa) 4.95% [at 11.6 µM] | activity change, negative = cytotoxicity (Hek293T [2]) 6.53% [at 11.6 µM] | activity change, negative = cytotoxicity (JEG-3) 3.26% [at 11.6 µM] | activity change, negative = cytotoxicity (OV90) 21.7% [at 11.6 µM] | activity change, negative = cytotoxicity (PA-1) 8.45% [at 11.6 µM] | activity change, negative = cytotoxicity (SKOV3) -14.3% [at 11.6 µM] | activity change, negative = cytotoxicity (Tov-21-G) 19.2% [at 11.6 µM] | activity change, negative = cytotoxicity (Tov112D) -0.835% [at 11.6 µM]

CCOC(CN1CCN(CC(C)C(=O)c2ccccc2)CC1)c1ccccc1 (stereo unspecified)
inactive: Potency (MCC-13) | Potency (MCC-26) | Potency (MKL-1) | Potency (MKL-2) | outcome (NIH3T3) | Potency (UISO) | Potency (WaGa) | Potency (C33A) | Potency (CAOV3) | Potency (CASKI) | Potency (Es-2) | Potency (HeLa) | Potency (Hek293T [2]) | Potency (JEG-3) | Potency (OV90) | Potency (PA-1) | Potency (SKOV3) | Potency (Tov-21-G) | Potency (Tov112D)

CN1[C@@H]2CC(OC(=O)[C@H](CO)c3ccccc3)C[C@H]1[C@@H]1O[C@@H]12 (stereo partly specified)
inactive: outcome (HEK293T [1]) | Potency (MCC-13) | Potency (MCC-26) | Potency (MKL-1) | Potency (C33A) | Potency (CASKI) | Potency (Es-2) | Potency (HeLa) | Potency (Hek293T [2]) | Potency (JEG-3) | Potency (OV90) | Potency (PA-1) | Potency (SKOV3) | Potency (Tov-21-G) | Potency (Tov112D)

Cc1cccc(C)c1NC(=O)CN(CC(=O)O)CC(=O)O
inactive: outcome (HEK293T [1]) | Potency (MCC-13) | Potency (MKL-1) | Potency (MKL-2) | Potency (UISO) | Potency (WaGa) | Potency (C33A) | Potency (CAOV3) | Potency (CASKI) | Potency (Es-2) | Potency (HeLa) | Potency (Hek293T [2]) | Potency (JEG-3) | Potency (OV90) | Potency (PA-1) | Potency (SKOV3) | Potency (Tov-21-G) | Potency (Tov112D)

CCN(CC)CCNC(C(=O)OCCC(C)C)c1ccccc1 (stereo unspecified)
inactive: outcome (HEK293T [1]) | Potency (MCC-13) | Potency (MKL-1) | Potency (MKL-2) | outcome (NIH3T3) | Potency (UISO) | Potency (WaGa) | Potency (C33A) | Potency (CAOV3) | Potency (CASKI) | Potency (Es-2) | Potency (HeLa) | Potency (Hek293T [2]) | Potency (JEG-3) | Potency (OV90) | Potency (PA-1) | Potency (SKOV3) | Potency (Tov-21-G) | Potency (Tov112D)

O=S(=O)(O)NC1CCCCC1
inactive: outcome (HEK293T [1]) | Potency (MCC-13) | Potency (MCC-26) | Potency (MKL-1) | Potency (MKL-2) | Potency (UISO) | Potency (WaGa) | Potency (C33A) | Potency (CASKI) | Potency (Es-2) | Potency (HeLa) | Potency (Hek293T [2]) | Potency (JEG-3) | Potency (OV90) | Potency (PA-1) | Potency (SKOV3) | Potency (Tov-21-G) | Potency (Tov112D)

N[C@@H](CSSC[C@H](N)C(=O)O)C(=O)O
inactive: outcome (HEK293T [1]) inactive [at 0.588 µM] | activity change, negative = cytotoxicity (MCC-13) 4.94% [at 0.597 µM] | activity change, negative = cytotoxicity (MKL-1) 8.58% [at 0.597 µM] | activity change, negative = cytotoxicity (MKL-2) 18.8% [at 0.597 µM] | activity change, negative = cytotoxicity (UISO) 9.88% [at 0.597 µM] | activity change, negative = cytotoxicity (WaGa) 9.72% [at 0.597 µM] | activity change, negative = cytotoxicity (C33A) 7.09% [at 0.462 µM] | activity change, negative = cytotoxicity (CASKI) 7.1% [at 0.462 µM] | activity change, negative = cytotoxicity (Es-2) -1.97% [at 0.462 µM] | activity change, negative = cytotoxicity (HeLa) 1.97% [at 0.462 µM] | activity change, negative = cytotoxicity (Hek293T [2]) 4.09% [at 0.462 µM] | activity change, negative = cytotoxicity (JEG-3) -2.56% [at 0.462 µM] | activity change, negative = cytotoxicity (OV90) 16.5% [at 0.462 µM] | activity change, negative = cytotoxicity (PA-1) -8.19% [at 0.462 µM] | activity change, negative = cytotoxicity (SKOV3) 0% [at 0.462 µM] | activity change, negative = cytotoxicity (Tov-21-G) 3.42% [at 0.462 µM] | activity change, negative = cytotoxicity (Tov112D) 1.24% [at 0.462 µM]

O=C1OC(OC(=O)c2cccnc2Nc2cccc(C(F)(F)F)c2)c2ccccc21 (stereo unspecified)
inactive: outcome (HEK293T [1]) | Potency (MCC-13) | Potency (MCC-26) | Potency (MKL-1) | Potency (MKL-2) | Potency (UISO) | Potency (WaGa) | Potency (C33A) | Potency (CASKI) | Potency (Es-2) | Potency (HeLa) | Potency (Hek293T [2]) | Potency (JEG-3) | Potency (OV90) | Potency (PA-1) | Potency (SKOV3) | Potency (Tov-21-G) | Potency (Tov112D)

CC(COc1ccccc1)NC(C)C(O)c1ccc(O)cc1 (stereo unspecified)
inactive: outcome (HEK293T [1]) | Potency (MCC-13) | Potency (MKL-1) | Potency (MKL-2) | outcome (NIH3T3) | Potency (UISO) | Potency (WaGa) | Potency (C33A) | Potency (CAOV3) | Potency (CASKI) | Potency (Es-2) | Potency (HeLa) | Potency (Hek293T [2]) | Potency (JEG-3) | Potency (OV90) | Potency (PA-1) | Potency (SKOV3) | Potency (Tov-21-G) | Potency (Tov112D)
